Assay [1] in a line: NCI Yeast Anticancer Drug Screen. Data for the rad50 strain (AID 155).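 Note: 0% = growth of vehicle-only cultures of the same strain.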 The following applies: S. cerevisiae rad50 strain growth inhibition, active compounds read high. The method, boiled down:
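Vehicle-treated cultures provide the reference for the growth inhibition reported for compound-exposed, repair-deficient yeast.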

A short description of assay [2]: NCI Yeast Anticancer Drug Screen. Data for the mec2-1 strain (AID 157). As to conditions: S. cerevisiae mec2-1 strain, active compounds read high. In a few lines:
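Yeast mec2-1 mutant treated with compound. Readout: growth inhibition vs vehicle controls.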

A short description of assay [3]: NCI Yeast Anticancer Drug Screen. Data for the sgs1 mgt1 strain (AID 161).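 Note: 0% = growth of cultures given vehicle only.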 As to conditions: S. cerevisiae sgs1 mgt1 strain, active compounds read high. The method, boiled down:
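Inhibition of yeast growth, normalised to vehicle-treated controls, is reported for a strain bearing genetic alterations in DNA damage repair.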

The nature of assay [4]: NCI Yeast Anticancer Drug Screen. Data for the cln2 rad14 strain (AID 165).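 Note: 0% = growth equal to vehicle treated cultures.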 As to conditions: S. cerevisiae cln2 rad14 strain, active compounds read high. The method, boiled down:
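cln2 rad14 yeast strain; compound exposure; growth inhibition read vs vehicle controls.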

A short description of assay [5]: NCI Yeast Anticancer Drug Screen. Data for the bub3 strain (AID 167). The following applies: S. cerevisiae bub3 mutant strain, active compounds read high. In a few lines:
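Mutant yeast screening strain plus compound; vehicle-treated cultures serve as the 0% inhibition reference.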

A short description of assay [6]: NCI Yeast Anticancer Drug Screen. Data for the mlh1 rad18 strain (AID 175). The following applies: S. cerevisiae mlh1 rad18 strain growth inhibition, active compounds read high. The method, boiled down: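 Yeast w/ defined DNA-repair lesions; compound exposure; growth vs vehicle controls → % inhibition.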
[7] abbreviates: at 5.0 µM (retest, dose inferred, filed as 0.5).
Where [8] appears, read: at 50.0 µM (retest, dose inferred, filed as 5.0).

Compounds without any hit were thinned out: in the full panel of roughly 79,000, 15% have a hit. Values without a mark were called inactive. Activity calls are given as the source filed them. Cut-off read from the data, not from the text of the source: active = growth inhibition above about 70%; inactive = the rest.

With `C[C@]12CC[C@H](O)CC1=CC[C@@H]1C2CC[C@]2(C)NC(=O)CCC12` (stereo not given in full), the growth inhibition in assay [1] (setting [7]) is -4%; in assay [1] (setting [8]) it was 0%; in assay [1] (at 50.0 µM), 46.9%; in assay [2] (setting [7]), 1%; in assay [2] (setting [8]), 4%; in assay [2] (at 50.0 µM), 40.8%. For the same compound, the growth inhibition was -2% in assay [3] (setting [7]); 16% in assay [3] (setting [8]); 82.8% (active) in assay [3] (at 50.0 µM); 1% in assay [4] (setting [7]); 0% in assay [4] (setting [8]); 53% in assay [4] (at 50.0 µM). In addition, the growth inhibition in assay [5] (setting [7]) was 3%; in assay [5] (setting [8]), 4%; in assay [5] (at 50.0 µM), 39.3%; in assay [6] (setting [7]) it was -3%; in assay [6] (setting [8]), 1%; in assay [6] (at 50.0 µM), 76% (active).

Turning to `C(=P(c1ccccc1)(c1ccccc1)c1ccccc1)[P+](c1ccccc1)(c1ccccc1)c1ccccc1.[Br][Cu][Br]`, the growth inhibition in assay [1] (setting [7]) is 98% (active); in assay [1] (setting [8]), 99% (active); in assay [1] (at 50.0 µM) it was 99.2% (active); in assay [2] (setting [7]), 99% (active); in assay [2] (setting [8]) it was 99% (active); in assay [2] (at 50.0 µM), 99.5% (active). Besides, the growth inhibition was 99% (active) in assay [3] (setting [7]); 99% (active) in assay [3] (setting [8]); 99.2% (active) in assay [3] (at 50.0 µM); 98% (active) in assay [4] (setting [7]); 99% (active) in assay [4] (setting [8]); 98% (active) in assay [4] (at 50.0 µM). In addition, the growth inhibition in assay [5] (setting [7]) was 98% (active); in assay [5] (setting [8]) it was 99% (active); in assay [5] (at 50.0 µM) it was 99% (active); in assay [6] (setting [7]), 99% (active); in assay [6] (setting [8]) it was 99% (active); in assay [6] (at 50.0 µM), 99.3% (active).

As to `CC(Br)C(=O)c1ccc2cc(Cl)c3ccccc3c2c1` (stereo not given), the growth inhibition in assay [1] (setting [7]) is -2%; in assay [1] (setting [8]), 99% (active); in assay [1] (at 50.0 µM), -10.3%; in assay [2] (setting [7]), 5%; in assay [2] (setting [8]), 99% (active); in assay [2] (at 50.0 µM), 31.4%. Also, the growth inhibition is 7% in assay [3] (setting [7]); 99% (active) in assay [3] (setting [8]); 46.3% in assay [3] (at 50.0 µM); -4% in assay [4] (setting [7]); 99% (active) in assay [4] (setting [8]); -16.8% in assay [4] (at 50.0 µM). The growth inhibition in assay [5] (setting [7]) is 0%; in assay [5] (setting [8]), 99% (active); in assay [5] (at 50.0 µM), 67.8%; in assay [6] (setting [7]), 7%; in assay [6] (setting [8]), 99% (active); in assay [6] (at 50.0 µM), 39.1%.

Regarding `Nc1cc(=O)[nH]c(=S)[nH]1.[Pd]`, the growth inhibition was 0% in assay [1] (setting [7]); -4% in assay [1] (setting [8]); 20% in assay [1] (at 50.0 µM); 4% in assay [2] (setting [7]); 5% in assay [2] (setting [8]); 18.6% in assay [2] (at 50.0 µM). Also, the growth inhibition was 5% in assay [3] (setting [7]); 6% in assay [3] (setting [8]); 13.3% in assay [3] (at 50.0 µM); 0% in assay [4] (setting [7]); 36% in assay [4] (setting [8]); 71% (active) in assay [4] (at 50.0 µM). Further, the growth inhibition is 3% in assay [5] (setting [7]); 13% in assay [5] (setting [8]); -4.45% in assay [5] (at 50.0 µM); 0% in assay [6] (setting [7]); -4% in assay [6] (setting [8]); 35.6% in assay [6] (at 50.0 µM).

Regarding `O=C(Cc1ccccc1)NNc1nc(NNC(=O)c2ccncc2)nc(Nc2ccccc2)n1`, the growth inhibition in assay [1] (setting [7]) was 11%; in assay [1] (setting [8]) it was 18%; in assay [1] (at 50.0 µM), 26%; in assay [2] (setting [7]), -9%; in assay [2] (setting [8]), 11%; in assay [2] (at 50.0 µM) it was 10.4%. Also, the growth inhibition in assay [3] (setting [7]) was 12%; in assay [3] (setting [8]), 11%; in assay [3] (at 50.0 µM), 33.3%; in assay [4] (setting [7]) it was -10%; in assay [4] (setting [8]) it was 21%; in assay [4] (at 50.0 µM) it was -2.6%. Moreover, the growth inhibition was -10% in assay [5] (setting [7]); 19% in assay [5] (setting [8]); 36.6% in assay [5] (at 50.0 µM); 13% in assay [6] (setting [7]); 25% in assay [6] (setting [8]); 51.1% in assay [6] (at 50.0 µM).

With `O=C(c1ccc(Cl)cc1)C1OC12C(=O)Nc1c(Cl)cc(Cl)cc12` (stereo not given), the growth inhibition in assay [1] (setting [7]) is 1%; in assay [1] (setting [8]) it was 99% (active); in assay [1] (at 50.0 µM), 99.2% (active); in assay [2] (setting [7]) it was 3%; in assay [2] (setting [8]) it was 99% (active); in assay [2] (at 50.0 µM), 99.2% (active). The growth inhibition in assay [3] (setting [7]) is 22%; in assay [3] (setting [8]) it was 99% (active); in assay [3] (at 50.0 µM), 99.2% (active); in assay [4] (setting [7]), 5%; in assay [4] (setting [8]), 99% (active); in assay [4] (at 50.0 µM) it was 99.1% (active). The growth inhibition in assay [5] (setting [7]) is -1%; in assay [5] (setting [8]), 99% (active); in assay [5] (at 50.0 µM), 99.2% (active); in assay [6] (setting [7]) it was 4%; in assay [6] (setting [8]), 99% (active); in assay [6] (at 50.0 µM) it was 98.5% (active).

Regarding `O=C(Nc1ccc(Br)cc1)c1cc(Br)c(O)c(Br)c1O`, the growth inhibition in assay [1] (setting [7]) was 21%; in assay [1] (setting [8]) it was 99% (active); in assay [1] (at 50.0 µM) it was 58.1%; in assay [2] (setting [7]) it was 9%; in assay [2] (setting [8]) it was 99% (active); in assay [2] (at 50.0 µM), 98.8% (active). Moreover, the growth inhibition in assay [3] (setting [7]) was 29%; in assay [3] (setting [8]) it was 99% (active); in assay [3] (at 50.0 µM), 59.9%; in assay [4] (setting [7]), -5%; in assay [4] (setting [8]), 99% (active); in assay [4] (at 50.0 µM), 92.2% (active). Moreover, the growth inhibition in assay [5] (setting [7]) was 11%; in assay [5] (setting [8]), 99% (active); in assay [5] (at 50.0 µM), 98.4% (active); in assay [6] (setting [7]) it was 24%; in assay [6] (setting [8]), 99% (active); in assay [6] (at 50.0 µM) it was 98% (active).

As for `Cc1ccc(NC(=S)SCc2ccc3c(c2)OCO3)cc1Br`, the growth inhibition was 46% in assay [1] (setting [7]); 96% (active) in assay [1] (setting [8]); 89.8% (active) in assay [1] (at 50.0 µM); 29% in assay [2] (setting [7]); 98% (active) in assay [2] (setting [8]); 91.8% (active) in assay [2] (at 50.0 µM). Moreover, the growth inhibition was 55% in assay [3] (setting [7]); 98% (active) in assay [3] (setting [8]); 91.9% (active) in assay [3] (at 50.0 µM); 52% in assay [4] (setting [7]); 98% (active) in assay [4] (setting [8]); 88.5% (active) in assay [4] (at 50.0 µM). Further, the growth inhibition in assay [5] (setting [7]) was 58%; in assay [5] (setting [8]), 99% (active); in assay [5] (at 50.0 µM), 91% (active); in assay [6] (setting [7]) it was 36%; in assay [6] (setting [8]) it was 97% (active); in assay [6] (at 50.0 µM) it was 89.8% (active).

For `CC[C@@]1(OP(=O)(O)O)C(=O)OCc2c1cc1n(c2=O)Cc2cc3ccccc3nc2-1`, the growth inhibition is 89% (active) in assay [1] (setting [7]); 92% (active) in assay [1] (setting [8]); 79.2% (active) in assay [1] (at 50.0 µM); 33% in assay [2] (setting [7]); 95% (active) in assay [2] (setting [8]); 87.1% (active) in assay [2] (at 50.0 µM). Also, the growth inhibition in assay [3] (setting [7]) was 6%; in assay [3] (setting [8]), -37%; in assay [3] (at 50.0 µM), 80.7% (active); in assay [4] (setting [7]), -11%; in assay [4] (setting [8]) it was -58%; in assay [4] (at 50.0 µM), 67%. Besides, the growth inhibition in assay [5] (setting [7]) is 14%; in assay [5] (setting [8]) it was -15%; in assay [5] (at 50.0 µM) it was 77.2% (active); in assay [6] (setting [7]) it was 49%; in assay [6] (setting [8]) it was 86% (active); in assay [6] (at 50.0 µM), 74.2% (active).

For `BrCC1(CBr)COC1`, the growth inhibition in assay [1] (setting [7]) was 4%; in assay [1] (setting [8]), 47%; in assay [1] (at 50.0 µM), 3.85%; in assay [2] (setting [7]) it was 5%; in assay [2] (setting [8]), 64%; in assay [2] (at 50.0 µM), 2.2%. Besides, the growth inhibition in assay [3] (setting [7]) was 6%; in assay [3] (setting [8]), 56%; in assay [3] (at 50.0 µM), 7.75%; in assay [4] (setting [7]) it was -3%; in assay [4] (setting [8]), 30%; in assay [4] (at 50.0 µM), -8.15%. Moreover, the growth inhibition is 29% in assay [5] (setting [7]); 94% (active) in assay [5] (setting [8]); 87% (active) in assay [5] (at 50.0 µM); 2% in assay [6] (setting [7]); 87% (active) in assay [6] (setting [8]); 9.45% in assay [6] (at 50.0 µM).

The values are drawn from PubChem BioAssay (NCI).
